We go through 24 compounds from PubChem BioAssay (NCI).

Common to all, as to experiment: NCI-60 one-dose screen, 48 h (100 = growth as untreated, 0 = no growth, -100 = all killed)
Holding throughout (conditions): 10 µM unless noted

Assay [1] concerns DU-145 prostate.
Assay [2] deals with K-562 leukemia.
Assay [3] concerns MALME-3M melanoma.
For assay [4], the system named is MDA-MB-231 breast.
The subject of assay [5] is RXF 393 renal.
The test system of assay [6] is SF-268 CNS.
The test system of assay [7] is SF-295 CNS.
Assay [8] deals with SF-539 CNS.
Assay [9] relates to UACC-257 melanoma.
Assay [10] relates to M14 melanoma.

About 83,000 compounds went through this panel and 20% of them were active in at least one assay; those are over-represented in the sample as a whole.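 Interpretation: 100, growth as untreated; towards 0, rising growth inhibition; 0, no net growth; 0 to -100, cell death. Compounds scoring below 10 were considered active.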 Unmarked numbers belong to inactive results. Active and inactive are the calls of the source.

For `CCCCCCCCN(CCCCCCCC)CC(O)c1cc(Cl)ccc1OC` (stereo not given), the growth in assay [1] is 81.8%; in assay [2], 50.1%; in assay [3], 99.5%; in assay [4], 51.6%; in assay [5], 51.9%; in [6] it was 84.4%. In addition, the growth was 76.9% in assay [7], 77.8% in [8], 90.4% in assay [9] and 84.9% in assay [10].
As to `O=C1C(c2c[nH]c3ccccc23)=C(c2coc3cc(Br)ccc23)C(=O)N1O`, the growth in assay [1] is 107%; in assay [2], 93.8%; in assay [3], 107%; in assay [4], 85.9%; in assay [5], 105%; in assay [6], 98.6%. Further, the growth was 95.3% in [7], 106% in assay [8], 100% in [9] and 101% in [10].
Regarding `C=C1C(=O)O[C@H]2[C@H]1CC/C(COC(=O)NCCCCNC(=O)OC/C1=C/CC[C@@]3(C)O[C@H]3[C@H]3OC(=O)C(=C)[C@@H]3CC1)=C\CC[C@@]1(C)O[C@@H]21`, the growth is 45.8% in [1]; 4.14% (active) in assay [2]; -39.3% (active) in assay [3]; 24% in assay [4]; -30.2% (active) in assay [5]; 48.7% in assay [6]. Further, the growth in [7] was 99%; in [8], -23.6% (active); in assay [9], 2.94% (active); in assay [10] it was 11.5%.
Take `OCCN1CCN(c2cc(-c3cccc(OC(F)(F)F)c3)nc3ccc(N4CCCC4)cc23)CC1`: the growth is 58% in [1]; -10.2% (active) in assay [2]; 34.6% in assay [3]; 58.2% in assay [4]; 51% in [5]; 66.6% in assay [6]. Besides, the growth in [7] was 72.5%; in assay [8], 66.4%; in assay [9], 65.2%; in assay [10], 27.5%.
As to `COc1c(O)c(O)cc2c3c(oc12)CC(c1ccc2c(c1)OCO2)CC3=O` (stereo not given), the growth is 68.8% in assay [1]; 17.2% in [2]; 95.7% in [3]; 70.5% in [4]; 105% in assay [5]; 53.9% in assay [6]. For the same compound, the growth in [7] was 101%; in assay [8], 67.6%; in assay [9], 55.3%; in [10] it was 23.3%.
For the compound `COc1ccc(-c2nn3c(-c4cc(F)c(Cl)cc4Cl)nnc3s2)cc1`, the growth in [1] is 77.3%; in [2], 16.1%; in assay [3], 41.4%; in [4] it was 55.2%; in assay [5], 61.4%; in assay [6], 60.3%. The growth in assay [7] was 13.1%; in assay [8], 47%; in [9], 72.6%; in [10] it was 15.5%.
Regarding `COc1cc2cc(NCc3ccncc3)nc(C)c2cc1OC`, the growth is 107% in assay [1]; 126% in assay [2]; 108% in [3]; 85.9% in assay [4]; 98.5% in assay [5]; 81.9% in assay [6]. In addition, the growth in assay [7] was 71.3%; in assay [8], 89.3%; in assay [9], 79.3%; in assay [10], 82%.
For the compound `COCCn1cc(-c2csc(-c3cn(C)c4ccc(F)cc34)n2)c2cccnc21`, the growth in [1] is 69.9%; in assay [2], 2.01% (active); in assay [3], 84.8%; in assay [4], 51.5%; in [5], 72.3%; in [6], 77.2%. The growth in assay [7] is 73.7%; in assay [8] it was 78.1%; in assay [9] it was 83.8%; in assay [10] it was 50.5%.
With `CN1CCN(c2ccc(Nc3ncc(C(N)=O)c(NCCCNC(=O)C4CCC4)n3)cc2)CC1`, the growth in assay [1] was 67.6%; in [2], 41.7%; in assay [3], 76.6%; in assay [4], 11.6%; in assay [5], 20.4%; in assay [6], 80.6%. Also, the growth in [7] is 81.3%; in assay [8], 11.1%; in assay [9] it was 119%; in assay [10], 80%.
In the case of `COc1cc(/C=C2\CCC/C(=C\c3cc(CN4CCCC4)c(O)c(OC)c3)C2=O)cc(CN2CCCC2)c1O`, the growth in [1] was 2.36% (active); in assay [2], 11.1%; in [3], 81.6%; in assay [4], 12.5%; in assay [5] it was 10.6%; in assay [6], 35.3%. Further, the growth in assay [7] was 62.5%; in assay [8], 23%; in assay [9], 86.6%; in assay [10], 19.6%.
Turning to `O=C1C(Nc2ccc(Cl)cc2)=C(I)C(=O)c2ncccc21`, the growth in assay [1] is 13.6%; in [2] it was 8.51% (active); in [3], -46.5% (active); in [4], -46.4% (active); in [5] it was 41.7%; in [6], 28.9%. Moreover, the growth in assay [7] was 75.2%; in assay [8], 7.82% (active); in [9] it was 40.2%; in assay [10] it was -3.93% (active).
With `CCCCC(NC(=O)CN1C(=O)/C(=C/C(C)=C/c2ccccc2)SC1=S)C(=O)O` (stereo not given), the growth was 111% in assay [1]; 107% in assay [2]; 91.8% in assay [3]; 92.7% in [4]; 105% in assay [5]; 100% in [6]. Further, the growth was 95% in [7], 101% in [8], 104% in assay [9] and 96.6% in assay [10].
As for `O=C(c1cccc(Br)c1)N1CCN(c2ccnc3cc(Cl)ccc23)CC1`, the growth in assay [1] is 93.3%; in assay [2], 68.1%; in [3], 94.3%; in assay [4], 91.7%; in [5], 87%; in [6], 91.5%. Moreover, the growth in assay [7] is 87%; in [8], 96.9%; in assay [9] it was 85.8%; in assay [10] it was 98.6%.
As to `CCN(CC)CC#CCOC(=O)[C@]1(C)CCC[C@]2(C)c3ccc(C(C)C)cc3CC[C@@H]12`, the growth was 91.9% in [1]; 63.4% in assay [2]; 77.2% in assay [3]; 101% in [4]; 74.5% in [5]; 96.3% in assay [6]. The growth in assay [7] was 92.8%; in assay [8], 79.6%; in assay [9], 86.2%; in assay [10], 87%.
For the compound `CC(=O)c1c(C)nc2ccccc2c1/C=C/c1cccc(C)c1`, the growth in assay [1] is 88.2%; in assay [2], 16.1%; in assay [3], 82.9%; in assay [4], 63.5%; in assay [5] it was 73.1%; in [6], 81.9%. In addition, the growth in assay [7] is 58%; in [8], 61.7%; in assay [9], 73.5%; in assay [10] it was 46.3%.
In the case of `Cc1cccc(Cc2cnc(NC(=O)CCCOc3ccc(Cl)cc3)s2)c1`, the growth in assay [1] is 24.2%; in assay [2] it was 25.8%; in assay [3], 32.5%; in [4], 42.4%; in [5], 4.99% (active); in [6], 50.2%. Moreover, the growth in [7] is 12.6%; in assay [8], 8.78% (active); in assay [9] it was 23%; in [10], -1.79% (active).
Turning to `CCOC(=O)c1c(-c2ccc(C)cc2)c(C#N)c(=O)n(-c2cccc(C(F)(F)F)c2)c1N`, the growth is 108% in [1]; 97.8% in [2]; 99.4% in [3]; 97.9% in assay [4]; 101% in [5]; 97% in assay [6]. Further, the growth was 100% in assay [7], 97.2% in [8], 101% in assay [9] and 106% in [10].
Turning to `O=C(NCCCN1CCCCC1)c1ccc(-c2nc3ccc4[nH]ncc4c3c3c2CCCC3)cc1`, the growth in assay [1] is 51.3%; in assay [2], 16.7%; in assay [3], 70.8%; in assay [4], 54.9%; in [5], 28.5%; in [6], 54.2%. For the same compound, the growth in [7] was 55.3%; in assay [8], 43.8%; in [9] it was 97.2%; in assay [10], 57.3%.
As for `C=C1CCC2C3(C)COC(c4ccc(NC(C)=O)cc4)OC3CCC2(C)C1C/C=C1/C(=O)OCC1O` (stereo not given), the growth in [1] is 108%; in [2], 18.7%; in assay [3] it was 66.6%; in assay [4], 87.3%; in assay [5], 62.6%; in assay [6], 94%. Besides, the growth is 25.1% in assay [7], 69.6% in assay [8], 30.5% in [9] and 76.3% in assay [10].
On to `O=C1c2cccc3cccc(c23)C(=O)N1N1C(=O)c2cccc3c(N4CCNCC4)ccc(c23)C1=O`, for which the growth is 107% in [1]; -59.2% (active) in [2]; 88.9% in assay [3]; 85.8% in assay [4]; 101% in assay [5]; 88.7% in assay [6]. The growth in assay [7] is 101%; in assay [8] it was 100%; in assay [9], 95.2%; in [10] it was 96.6%.
Consider `Cc1ccc(/C=C(\C#N)c2cc3ccccc3[nH]2)cc1`, for which the growth in [1] is 73.1%; in assay [2], 13.8%; in [3] it was 67.7%; in assay [4], 35.9%; in assay [5], 82.8%; in assay [6], 68.1%. Moreover, the growth in assay [7] is 68.2%; in assay [8] it was 57.7%; in [9], 72.4%; in [10], 31.5%.
As for `C=C(C)[C@@H]1CC[C@]2(C)[C@H](CC(=O)N[C@H]3[C@@H]4C[C@](C)(C(=O)OC)CC[C@]4(C)CC[C@]32C)[C@@]1(C)CCC#N`, the growth in assay [1] is 94.4%; in assay [2] it was 50.3%; in [3], 86.7%; in [4], 79.7%; in assay [5] it was 83%; in assay [6], 81.2%. Also, the growth was 81.2% in [7], 95.9% in [8], 83.7% in [9] and 86.8% in assay [10].
As to `COc1ccc(C/C(C)=C(/c2ccc(OCCN3CCCCCC3)cc2)c2ccc(OC(=O)c3ccccc3)cc2)cc1`, the growth in assay [1] was 114%; in assay [2] it was 89.7%; in [3], 104%; in assay [4], 104%; in assay [5], 124%; in [6] it was 106%. Moreover, the growth in assay [7] is 96.1%; in assay [8], 96.8%; in assay [9], 100%; in assay [10], 95.3%.
For the compound `N#Cc1cc(-c2ccnc(Nc3ccc(NC(=O)CCl)cc3)n2)ccc1N1CCCC1`, the growth was 17.1% in [1]; 2.55% (active) in [2]; -68.5% (active) in assay [3]; -31.8% (active) in assay [4]; -79.3% (active) in assay [5]; -8.99% (active) in assay [6]. Also, the growth in assay [7] was -26.9% (active); in assay [8] it was -94.4% (active); in [9], 3.7% (active); in assay [10], -40.9% (active).
